Screening results deposited in PubChem by National Center for Advancing Translational Sciences (NCATS).
This is a sample that favours compounds with a hit; in the whole collection about 1.6% have one here.
Giardia kill – Giardia lamblia killing. Giardia lamblia trophozoite viability. AID 540267. 0.15% of 340,000 active. activity change, % at 7.66 µM, hits read low; in the data active = activity change below about -80%; inconclusive = between about -30% and that limit;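 also: parasites exposed to compound for two days anaerobically before the ATP read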
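Viability, read as ATP luminescence: trophozoites at 100 cells/well, compound added, 48 hrs anaerobic at 37 deg C, then 15-30 min room-temperature development before reading.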
RXFP1 agonist – agonists of human relaxin receptor RXFP1; Q9HBX9; HEK293T-RXFP1 cAMP TR-FRET, 30 min; response scale: percent of porcine relaxin response, buffer zero; Potency, µM (series often up to 57.5 µM), usual class: activators; 0.3% of 370,000 active; active = well fitted activation curve with a large enough effect; inconclusive = small, poorly fitted or top-dose-only effect; also: nearly all actives have a fitted effect of over 60% in size
Target sequence (Q9HBX9 whole entry, looked up): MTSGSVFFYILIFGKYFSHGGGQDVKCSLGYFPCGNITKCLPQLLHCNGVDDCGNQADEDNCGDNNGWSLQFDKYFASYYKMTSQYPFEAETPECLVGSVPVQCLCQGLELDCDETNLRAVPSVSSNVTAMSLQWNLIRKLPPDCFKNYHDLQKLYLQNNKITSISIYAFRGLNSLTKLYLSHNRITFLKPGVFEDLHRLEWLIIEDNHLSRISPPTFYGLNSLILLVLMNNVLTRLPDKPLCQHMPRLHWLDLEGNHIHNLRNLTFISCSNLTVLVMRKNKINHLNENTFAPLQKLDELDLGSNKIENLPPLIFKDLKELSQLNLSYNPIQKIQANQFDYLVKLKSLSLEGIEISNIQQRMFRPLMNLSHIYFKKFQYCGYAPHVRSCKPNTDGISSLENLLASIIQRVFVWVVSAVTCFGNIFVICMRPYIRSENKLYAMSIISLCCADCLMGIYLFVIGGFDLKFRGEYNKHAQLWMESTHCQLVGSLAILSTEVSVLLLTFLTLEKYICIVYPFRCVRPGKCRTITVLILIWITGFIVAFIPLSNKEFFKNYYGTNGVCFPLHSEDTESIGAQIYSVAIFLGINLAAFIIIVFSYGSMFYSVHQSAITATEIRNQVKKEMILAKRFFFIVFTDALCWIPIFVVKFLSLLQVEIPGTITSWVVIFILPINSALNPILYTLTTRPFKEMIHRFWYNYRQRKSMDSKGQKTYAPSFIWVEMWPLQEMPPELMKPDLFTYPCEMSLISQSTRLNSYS
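cAMP rise read by TR-FRET after 30 min, 37C compound exposure (up to 58 uM) in RXFP1-transfected HEK293 cells with Ro 20174 present. EC50 from Hill-equation fits, with 29 nM porcine relaxin as 100% and buffer as basal.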
FBPA coupling cs – coupling enzyme interference in Giardia aldolase counter-screen. coupling enzyme system counterscreen, AmpLite Red fluorescence. activity change, negative = inhibition, % at 58.2 µM, hits read low. 0.67% of 290,000 active; in the data active = activity change below about -30%
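Counterscreen lacking aldolase: glyceraldehyde-3-phosphate coupling-enzyme reagent preincubated 10 min at RT with compound (at 57.5 uM final), then substrate/coupling system with AmpLite Red added; fluorescence read at 525/598 nm after 20 min RT.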
RXFP1 antagonist – blocks the human relaxin receptor RXFP1; HEK293-RXFP1, relaxin-stimulated cAMP HTRF, 30 min; stronger effect = lower value; activity change, negative = inhibition, % at 57.5 µM; 0.59% of 350,000 active; AID 1259400;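 active = activity change of -60% or lower, but not beyond a set lower limit; inconclusive = change between -60% and -40%, or beyond the set limit; inactive = change above -40%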
gsp antagonist – antagonizes gsp, the McCune-Albright syndrome mutation; gsp-mutant cells, cAMP HTRF, 30 min; Potency, µM (titrated, usually from 76.9 µM), most hits filed as inhibitors; 0.4% of 340,000 active; AID 624288; calls by dose curve; cell line not stated here;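 also: intracellular cAMP measured with PDE inhibitor Ro 20-1724 present during compound exposure; nearly all actives have a fitted effect of over 65% in size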
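Cells in G418 medium, seeded 16-24 h, 37C; buffer exchange to DPBS + 1 mM CaCl2, 0.5 mM MgCl2, 0.05% BSA; cpds in DMSO + […] (300 uM stock), 30 min 37C; HTRF cAMP detection.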
gsp agonist – agonists of gsp mutant (McCune-Albright syndrome). gsp mutant cells, cAMP HTRF, 30 min. Potency, µM (highest dose often 76.9 µM), actives largely listed as activators. 0.13% of 340,000 active. AID 624287; active = well fitted activation curve with a large enough effect; inconclusive = small, poorly fitted or top-dose-only effect, or another doubt; inactive = no such curve, though single readings can be large or run the other way; cell line not stated here;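 also: phosphodiesterase inhibitor Ro 20-1724 added with compounds to block cAMP breakdown; nearly all actives have a fitted effect of over 60% in size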
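Cells stably selected in G418 were plated at 2000/well, grown 16-24 hr, then given compounds in DMSO with the PDE inhibitor […] (300 uM solution added) for 30 min at 37C; cAMP was read by HTRF.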
Hits are given with their value; ! = not active in a repeat; [ ] = remark or other dose.

For O=C(CNC(=O)c1cccc(Cl)c1)Nc1ccc(Br)cc1C(=O)c1ccccc1 the results were Giardia kill inactive, RXFP1 agonist inactive, FBPA coupling cs inactive, RXFP1 antagonist inactive, gsp antagonist 39.8µM and gsp agonist inactive.
C[C@H]1CNC(=O)c2c(C(=O)Nc3ccc(CNC(=O)OC(C)(C)C)cc3)ncn21 was read as RXFP1 antagonist inactive and gsp agonist inactive.
O=c1[nH]c2ccccc2n1C1CCN(CCCC(c2ccc(F)cc2)c2ccc(F)cc2)CC1 was read as Giardia kill inactive, RXFP1 agonist inactive, FBPA coupling cs inactive, RXFP1 antagonist -67.8 and gsp antagonist inactive.
Screening Cc1ncc([N+](=O)[O-])n1CCOc1nonc1N returned Giardia kill -86.5, RXFP1 agonist inactive, FBPA coupling cs inactive, RXFP1 antagonist inactive, gsp antagonist inactive and gsp agonist inactive.
Screening COc1cc(CCN)c(OC)cc1Br returned RXFP1 antagonist inactive.
CCNC(=O)[C@@H]1O[C@@H](n2cnc3c(N)ncnc32)[C@H](O)[C@H]1O was read as FBPA coupling cs inactive.
Screening O=c1[nH]c2ccccc2n1C1CCNCC1 returned RXFP1 antagonist inactive.
CC(C(=O)c1ccccc1)N(C)C (stereo not drawn) was read as RXFP1 antagonist inactive.
For Cc1ccc(-c2cc(-c3ccc(C)cc3)[n+](-c3ccc(C(=O)O)cc3)c(-c3ccc(C)cc3)c2)cc1 the results were Giardia kill inactive, RXFP1 agonist inactive and gsp antagonist inactive.
`Cc1cccc(N2C(=O)NC(=O)/C(=C\c3cccn3-c3ccc(Cl)cc3)C2=O)c1` gave Giardia kill inactive, RXFP1 agonist inactive, FBPA coupling cs inactive, RXFP1 antagonist -70.9, gsp antagonist inactive and gsp agonist inactive.
Nc1cncc(C(=O)O)c1 was read as Giardia kill inactive, RXFP1 agonist inactive, FBPA coupling cs -31!, RXFP1 antagonist inactive, gsp antagonist inactive and gsp agonist inactive[15.4 µM].
`O=C(c1cc(-c2ccc(Cl)cc2)n(-c2ccc(Cl)cc2Cl)n1)N1CCOCC1` gave Giardia kill inactive, RXFP1 agonist inactive, FBPA coupling cs inactive, RXFP1 antagonist inactive, gsp antagonist inactive and gsp agonist inactive.
`CCCCNC(=O)c1c(N)n(CCCOC)c2nc3ccccc3nc12` gave Giardia kill inactive, RXFP1 agonist inactive, FBPA coupling cs -39.1, RXFP1 antagonist inactive, gsp antagonist inactive and gsp agonist inactive.
`C[n+]1c2ccccc2nc2ccc(NCCO)cc21` gave Giardia kill inactive, RXFP1 agonist inactive, FBPA coupling cs inactive, RXFP1 antagonist inactive, gsp antagonist inconclusive and gsp agonist inconclusive.
For O=S(c1ccccc1)c1ccccc1 the results were Giardia kill inactive, RXFP1 antagonist inactive, gsp antagonist inactive and gsp agonist inconclusive.
Screening C[C@]12CC[C@H]3[C@@H](CCC4=CC(=O)CC[C@@H]43)[C@@H]1CC[C@@H]2OC(=O)CCc1ccccc1 returned RXFP1 antagonist inactive.
For O=C1C(=O)c2cccc3cccc1c23 the results were Giardia kill inactive, RXFP1 agonist inactive, FBPA coupling cs inactive, RXFP1 antagonist inactive, gsp antagonist inactive and gsp agonist inactive.
`COc1ccc(OC)c(N2C(=O)/C(=C/c3ccco3)C(=O)NC2=S)c1` gave Giardia kill inactive, RXFP1 agonist inactive, FBPA coupling cs inactive, RXFP1 antagonist inactive, gsp antagonist inactive and gsp agonist inactive[15.4 µM].
Screening COC(=O)C1=C(C)OC(N)=C(C#N)C12C(=O)Nc1ccccc12 (stereo not drawn) returned Giardia kill inactive, RXFP1 agonist inactive, FBPA coupling cs inactive, RXFP1 antagonist inactive, gsp antagonist inactive and gsp agonist inactive.
For COc1cc2c(cc1OC)-c1c(OC)c(OC)cc3c1[C@H](C2)N(C)CC3 the results were Giardia kill inactive, RXFP1 agonist inactive, FBPA coupling cs -34 and gsp antagonist inactive.
For CN1CCC(N(C)c2ncnc3ccc(Br)cc23)CC1 the results were Giardia kill inactive, RXFP1 agonist inactive, FBPA coupling cs inactive, RXFP1 antagonist inactive, gsp antagonist inactive and gsp agonist 32µM.
For CC1(C)N(O)C(c2ccc(C(=O)O)cc2)=[N+]([O-])C1(C)C the results were FBPA coupling cs -51.
`COCCCn1c(N)c(C(=O)OCCOC)c2nc3ccccc3nc21` gave Giardia kill inactive, RXFP1 agonist inactive, FBPA coupling cs inactive, RXFP1 antagonist inactive, gsp antagonist inactive and gsp agonist inactive.
For COc1cc2c(ccc3c4cc(OC)c(OC)cc4c[n+](C)c23)cc1O the results were Giardia kill inactive, RXFP1 antagonist inactive, gsp antagonist inactive and gsp agonist inactive.
`O=C1CN2CCOC2(c2ccccc2Cl)c2cc(Cl)ccc2N1` (stereo not drawn) gave RXFP1 antagonist inactive.
Screening O=C(c1sc2ccccc2c1Cl)N1CCC2(CC1)OCCO2 returned Giardia kill inactive, RXFP1 agonist inactive, FBPA coupling cs inactive, RXFP1 antagonist inactive, gsp antagonist inactive and gsp agonist inactive.
For COc1cc(/C=C2\C(=O)NC(=O)N(c3ccccc3)C2=O)c([N+](=O)[O-])cc1OC the results were Giardia kill inactive, RXFP1 agonist inactive, FBPA coupling cs inactive, RXFP1 antagonist inactive, gsp antagonist inactive and gsp agonist inactive[15.4 µM].
For CC(C)OCCCNC(=O)c1c(N)n(Cc2cccs2)c2nc3ccccc3nc12 the results were Giardia kill inactive, RXFP1 agonist inactive, FBPA coupling cs -46.0, RXFP1 antagonist inactive, gsp antagonist inactive and gsp agonist inactive.
`NC1CCCCC1N` (stereo not drawn) gave FBPA coupling cs inactive.
For N#CC1=C(N)Oc2n[nH]c(-c3cccs3)c2C1c1ccco1 (stereo not drawn) the results were Giardia kill inactive, RXFP1 agonist inactive, FBPA coupling cs -31.0, RXFP1 antagonist inactive, gsp antagonist inactive and gsp agonist inactive.
CNc1ccc2nc3ccccc3[n+](C)c2c1 was read as Giardia kill inactive, RXFP1 agonist inactive, FBPA coupling cs inactive, RXFP1 antagonist -91.9, gsp antagonist inconclusive and gsp agonist inconclusive.
C[C@]12CC[C@@H]3c4ccc(O)c(O)c4CC[C@H]3[C@@H]1CC[C@@H]2O was read as Giardia kill inactive, RXFP1 agonist inactive, FBPA coupling cs -47.4 and gsp antagonist inactive.
`CCOc1ccc(NC(=S)N2CCC(NC(=O)c3ccccc3C)CC2)cc1` gave Giardia kill inactive, RXFP1 agonist inactive, FBPA coupling cs inactive, RXFP1 antagonist inactive, gsp antagonist inactive and gsp agonist inactive.
`Cc1ccc(N2C(=O)NC(=O)/C(=C\C=C\c3ccco3)C2=O)cc1C` gave Giardia kill inactive, RXFP1 agonist inactive, FBPA coupling cs inactive, RXFP1 antagonist -70.1, gsp antagonist inactive and gsp agonist inactive[15.4 µM].
`COc1ccc(NC(=O)c2cn(CCC#N)nc2-c2cccc(Br)c2)cc1` gave Giardia kill inactive, RXFP1 agonist inactive, FBPA coupling cs inactive, RXFP1 antagonist inactive, gsp antagonist inactive and gsp agonist inactive.
For O=C(O)c1sc2cc(Cl)ccc2c1Cl the results were RXFP1 agonist 14µM and FBPA coupling cs inactive.
CCCCCCCCc1ccc(O)cc1 was read as Giardia kill inactive, RXFP1 agonist inactive, RXFP1 antagonist inactive and gsp antagonist inactive.
